According to the supplement of paper PMC11732987, “Enantioselective OTUD7B fragment discovery through chemoproteomics screening and high-throughput optimisation” (Communications Chemistry, 2025):

Tests used:
Experiment in all cases: log2 ratio of Biotin-Ahx-Ub-VS probe labelling (fragment/DMSO); higher = less target engagement (more negative = stronger competition), active = hit call of the paper (q ≤ 0.05, log2 ratio ≤ -1)
Conditions in all cases: compound concentration: 200 uM; treatment time: 3 h
USP19 = target: T1, USP19 (UniProt O94966)
T1 sequence (whole entry): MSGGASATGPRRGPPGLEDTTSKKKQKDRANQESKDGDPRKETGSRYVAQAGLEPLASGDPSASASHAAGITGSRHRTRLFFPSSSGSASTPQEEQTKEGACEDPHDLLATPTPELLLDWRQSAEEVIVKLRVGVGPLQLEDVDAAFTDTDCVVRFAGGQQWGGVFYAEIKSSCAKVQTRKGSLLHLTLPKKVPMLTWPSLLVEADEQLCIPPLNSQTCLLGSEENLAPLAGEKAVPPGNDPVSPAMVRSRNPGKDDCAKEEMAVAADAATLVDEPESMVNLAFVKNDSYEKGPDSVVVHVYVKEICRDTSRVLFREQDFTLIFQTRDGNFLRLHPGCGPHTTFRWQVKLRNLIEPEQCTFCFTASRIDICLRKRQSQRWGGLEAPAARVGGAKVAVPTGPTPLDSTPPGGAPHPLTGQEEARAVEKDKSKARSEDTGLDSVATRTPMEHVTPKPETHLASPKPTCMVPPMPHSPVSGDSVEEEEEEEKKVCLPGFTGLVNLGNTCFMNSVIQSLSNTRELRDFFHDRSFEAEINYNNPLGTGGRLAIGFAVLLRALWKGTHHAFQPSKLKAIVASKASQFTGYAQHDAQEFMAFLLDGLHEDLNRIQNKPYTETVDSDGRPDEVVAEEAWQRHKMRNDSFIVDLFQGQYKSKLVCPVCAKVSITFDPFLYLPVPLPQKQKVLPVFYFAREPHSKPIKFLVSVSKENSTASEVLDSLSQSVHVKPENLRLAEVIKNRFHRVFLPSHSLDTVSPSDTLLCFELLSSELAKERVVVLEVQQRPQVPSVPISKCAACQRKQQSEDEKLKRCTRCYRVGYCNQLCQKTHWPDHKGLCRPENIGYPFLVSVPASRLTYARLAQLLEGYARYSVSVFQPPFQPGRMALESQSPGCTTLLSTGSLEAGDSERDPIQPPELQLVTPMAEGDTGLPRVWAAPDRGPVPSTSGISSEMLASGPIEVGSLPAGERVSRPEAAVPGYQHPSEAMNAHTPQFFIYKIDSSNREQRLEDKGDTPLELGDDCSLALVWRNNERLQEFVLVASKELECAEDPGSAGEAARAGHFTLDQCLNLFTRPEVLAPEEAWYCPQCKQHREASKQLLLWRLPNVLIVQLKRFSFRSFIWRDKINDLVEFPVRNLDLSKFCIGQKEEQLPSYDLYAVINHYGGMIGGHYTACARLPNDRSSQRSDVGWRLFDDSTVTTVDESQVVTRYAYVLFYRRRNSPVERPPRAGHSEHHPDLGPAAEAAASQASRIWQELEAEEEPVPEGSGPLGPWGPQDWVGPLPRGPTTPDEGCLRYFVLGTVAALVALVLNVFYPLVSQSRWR
Method in brief: (§1)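 Triplicate samples of HEK293T lysate, 495 µg each, received fragment at 200 µM or vehicle for 3 h, followed by Biotin-Ahx-Ub-VS (0.5 µM final) for 1 h. After NeutrAvidin enrichment of labelled DUBs and LysC/trypsin digestion, peptides were run by diaPASEF LC-MS/MS. The values are average log2 fragment/vehicle ratios from global-median-normalised Spectronaut label-free quantities, tested by unpaired t-test on proteins having ≥2 unique peptides.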

USP24 = USP24 (UniProt Q9UPU5)
Method in brief: as §1

USP25 = target: T2, USP25 (UniProt Q9UHP3)
T2 sequence (whole entry): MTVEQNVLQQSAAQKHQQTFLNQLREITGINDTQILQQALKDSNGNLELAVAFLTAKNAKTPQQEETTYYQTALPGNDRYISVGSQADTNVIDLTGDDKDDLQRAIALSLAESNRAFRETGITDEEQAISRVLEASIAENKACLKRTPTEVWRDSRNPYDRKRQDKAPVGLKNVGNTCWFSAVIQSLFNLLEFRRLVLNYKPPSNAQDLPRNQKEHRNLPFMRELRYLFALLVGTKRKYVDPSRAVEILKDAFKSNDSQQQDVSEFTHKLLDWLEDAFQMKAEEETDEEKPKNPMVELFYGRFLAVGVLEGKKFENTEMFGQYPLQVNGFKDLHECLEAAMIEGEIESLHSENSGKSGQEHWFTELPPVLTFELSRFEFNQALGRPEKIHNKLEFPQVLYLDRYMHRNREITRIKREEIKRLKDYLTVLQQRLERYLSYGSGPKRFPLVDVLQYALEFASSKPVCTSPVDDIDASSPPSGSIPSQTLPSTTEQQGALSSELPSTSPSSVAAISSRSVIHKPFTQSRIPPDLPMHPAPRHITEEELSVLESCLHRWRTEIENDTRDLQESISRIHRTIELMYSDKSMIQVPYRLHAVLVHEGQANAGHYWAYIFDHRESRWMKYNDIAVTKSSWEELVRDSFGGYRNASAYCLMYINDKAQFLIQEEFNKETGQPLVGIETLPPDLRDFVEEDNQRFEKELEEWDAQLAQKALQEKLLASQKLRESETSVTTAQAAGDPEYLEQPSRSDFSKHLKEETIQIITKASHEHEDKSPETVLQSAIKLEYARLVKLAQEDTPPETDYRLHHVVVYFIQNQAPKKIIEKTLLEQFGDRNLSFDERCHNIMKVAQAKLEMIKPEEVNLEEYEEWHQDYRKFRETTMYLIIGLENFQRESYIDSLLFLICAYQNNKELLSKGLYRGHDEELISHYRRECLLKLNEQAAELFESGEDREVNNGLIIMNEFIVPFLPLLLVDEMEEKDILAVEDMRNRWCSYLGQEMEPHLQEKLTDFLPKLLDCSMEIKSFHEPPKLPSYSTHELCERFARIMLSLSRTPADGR
Method in brief: as §1

USP28 = target: T3, USP28 (UniProt Q96RU2)
T3 sequence (whole entry): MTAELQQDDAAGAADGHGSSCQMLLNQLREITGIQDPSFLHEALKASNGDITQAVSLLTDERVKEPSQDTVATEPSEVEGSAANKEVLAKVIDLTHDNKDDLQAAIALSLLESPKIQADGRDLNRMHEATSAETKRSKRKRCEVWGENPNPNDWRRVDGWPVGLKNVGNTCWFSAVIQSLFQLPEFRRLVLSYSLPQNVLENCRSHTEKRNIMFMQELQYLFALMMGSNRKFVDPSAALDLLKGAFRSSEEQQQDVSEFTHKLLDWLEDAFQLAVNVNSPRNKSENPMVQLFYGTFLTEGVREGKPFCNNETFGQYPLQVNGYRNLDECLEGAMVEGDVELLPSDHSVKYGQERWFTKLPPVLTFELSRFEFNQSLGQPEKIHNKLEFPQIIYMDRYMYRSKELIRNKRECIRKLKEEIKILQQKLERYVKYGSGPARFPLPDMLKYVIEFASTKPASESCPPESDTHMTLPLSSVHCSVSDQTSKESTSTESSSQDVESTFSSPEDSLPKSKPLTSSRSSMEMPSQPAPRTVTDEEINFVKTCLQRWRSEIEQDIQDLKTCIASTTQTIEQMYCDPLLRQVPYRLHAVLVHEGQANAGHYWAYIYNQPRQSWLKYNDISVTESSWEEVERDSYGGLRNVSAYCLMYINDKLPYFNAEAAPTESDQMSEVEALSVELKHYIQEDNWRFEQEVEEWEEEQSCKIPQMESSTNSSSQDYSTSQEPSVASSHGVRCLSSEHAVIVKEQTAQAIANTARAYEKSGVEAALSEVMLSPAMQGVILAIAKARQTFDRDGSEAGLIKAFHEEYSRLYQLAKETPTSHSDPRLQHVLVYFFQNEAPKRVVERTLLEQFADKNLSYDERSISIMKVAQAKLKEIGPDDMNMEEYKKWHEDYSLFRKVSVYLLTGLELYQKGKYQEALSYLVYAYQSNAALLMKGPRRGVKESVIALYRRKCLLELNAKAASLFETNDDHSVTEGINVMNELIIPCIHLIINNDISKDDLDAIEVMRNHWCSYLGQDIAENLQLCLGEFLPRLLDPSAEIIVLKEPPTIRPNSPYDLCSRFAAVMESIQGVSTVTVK
Method in brief: as §1

Measured: log2 ratio of Biotin-Ahx-Ub-VS probe labelling

Chain of USP24 (Q9UPU5 whole entry): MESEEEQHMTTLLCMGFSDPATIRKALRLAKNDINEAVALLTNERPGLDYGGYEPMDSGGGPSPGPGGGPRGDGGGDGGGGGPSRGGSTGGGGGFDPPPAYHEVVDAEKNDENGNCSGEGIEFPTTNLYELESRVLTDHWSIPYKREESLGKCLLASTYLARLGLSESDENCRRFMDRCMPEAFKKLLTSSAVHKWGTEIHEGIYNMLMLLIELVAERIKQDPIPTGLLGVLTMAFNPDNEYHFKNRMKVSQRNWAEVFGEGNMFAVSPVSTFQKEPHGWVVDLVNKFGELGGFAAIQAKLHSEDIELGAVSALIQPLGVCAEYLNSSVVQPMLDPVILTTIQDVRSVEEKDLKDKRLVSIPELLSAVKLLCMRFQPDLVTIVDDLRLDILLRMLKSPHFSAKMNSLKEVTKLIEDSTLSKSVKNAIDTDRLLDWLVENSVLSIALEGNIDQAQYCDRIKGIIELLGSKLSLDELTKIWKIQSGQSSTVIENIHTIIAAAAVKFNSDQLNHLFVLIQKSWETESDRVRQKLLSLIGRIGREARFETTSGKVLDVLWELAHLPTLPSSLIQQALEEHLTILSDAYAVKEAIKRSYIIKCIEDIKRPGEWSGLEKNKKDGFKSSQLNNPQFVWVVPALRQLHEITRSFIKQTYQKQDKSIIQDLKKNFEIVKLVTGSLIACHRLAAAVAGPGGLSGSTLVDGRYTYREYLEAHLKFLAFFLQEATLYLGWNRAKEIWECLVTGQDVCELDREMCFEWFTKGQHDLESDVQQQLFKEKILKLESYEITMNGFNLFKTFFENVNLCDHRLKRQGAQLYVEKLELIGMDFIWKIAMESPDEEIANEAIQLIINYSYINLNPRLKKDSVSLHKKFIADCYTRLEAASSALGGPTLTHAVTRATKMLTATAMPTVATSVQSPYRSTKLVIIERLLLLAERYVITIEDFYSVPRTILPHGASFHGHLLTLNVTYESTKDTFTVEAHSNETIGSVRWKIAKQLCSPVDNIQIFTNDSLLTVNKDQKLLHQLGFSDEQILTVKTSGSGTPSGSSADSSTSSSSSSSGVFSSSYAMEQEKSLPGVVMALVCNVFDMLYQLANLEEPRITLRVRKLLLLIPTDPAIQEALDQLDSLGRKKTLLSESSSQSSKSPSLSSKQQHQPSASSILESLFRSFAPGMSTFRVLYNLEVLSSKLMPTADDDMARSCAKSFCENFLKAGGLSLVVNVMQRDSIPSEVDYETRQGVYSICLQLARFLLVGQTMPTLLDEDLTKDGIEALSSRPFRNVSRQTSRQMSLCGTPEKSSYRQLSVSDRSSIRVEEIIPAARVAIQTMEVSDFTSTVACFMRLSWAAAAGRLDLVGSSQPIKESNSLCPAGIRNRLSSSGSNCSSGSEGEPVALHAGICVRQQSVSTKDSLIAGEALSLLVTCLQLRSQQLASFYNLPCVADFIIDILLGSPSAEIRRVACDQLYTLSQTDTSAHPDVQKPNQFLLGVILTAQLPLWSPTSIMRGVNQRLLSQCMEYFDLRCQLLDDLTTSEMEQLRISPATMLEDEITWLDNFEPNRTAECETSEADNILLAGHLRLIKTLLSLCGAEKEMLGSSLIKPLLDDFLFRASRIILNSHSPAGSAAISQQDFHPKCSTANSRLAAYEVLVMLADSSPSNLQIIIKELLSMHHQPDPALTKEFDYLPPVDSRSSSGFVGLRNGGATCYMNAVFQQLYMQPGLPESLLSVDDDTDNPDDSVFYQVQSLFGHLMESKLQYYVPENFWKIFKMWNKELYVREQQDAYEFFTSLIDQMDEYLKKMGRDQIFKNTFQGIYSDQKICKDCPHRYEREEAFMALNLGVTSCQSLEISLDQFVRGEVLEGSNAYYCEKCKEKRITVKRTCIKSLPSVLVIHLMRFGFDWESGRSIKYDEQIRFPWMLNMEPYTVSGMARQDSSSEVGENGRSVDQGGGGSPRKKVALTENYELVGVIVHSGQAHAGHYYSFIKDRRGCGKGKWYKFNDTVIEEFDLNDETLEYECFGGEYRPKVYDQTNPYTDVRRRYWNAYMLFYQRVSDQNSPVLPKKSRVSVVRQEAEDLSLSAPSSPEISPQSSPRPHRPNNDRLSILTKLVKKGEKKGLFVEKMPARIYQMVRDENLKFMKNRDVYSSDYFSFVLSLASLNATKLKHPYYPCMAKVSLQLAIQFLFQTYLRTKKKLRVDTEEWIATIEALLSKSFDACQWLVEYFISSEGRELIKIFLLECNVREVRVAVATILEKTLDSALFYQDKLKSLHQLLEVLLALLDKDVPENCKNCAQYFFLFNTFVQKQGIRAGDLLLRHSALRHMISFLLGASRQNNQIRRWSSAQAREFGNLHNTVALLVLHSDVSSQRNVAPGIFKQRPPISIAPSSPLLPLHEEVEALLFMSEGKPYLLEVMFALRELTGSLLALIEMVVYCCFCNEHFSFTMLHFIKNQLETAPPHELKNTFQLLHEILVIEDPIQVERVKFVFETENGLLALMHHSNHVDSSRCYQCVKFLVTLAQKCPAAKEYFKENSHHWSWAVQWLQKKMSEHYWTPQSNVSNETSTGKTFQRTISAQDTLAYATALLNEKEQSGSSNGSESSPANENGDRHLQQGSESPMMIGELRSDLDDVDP

Cc1ccccc1C1(CNC(=O)CCl)CCOCC1
inactive: USP19 -0.115 | USP24 -0.178 | USP25 -0.264 | USP28 -0.284
